The panel holds about 79,000 compounds, 15% with a hit somewhere; the sample as a whole holds those more often. No stated cut-off is given here; in the data, active means growth inhibition above about 70%; inactive means the rest.
Assays:
[1] = NCI Yeast Anticancer Drug Screen. Data for the rad50 strain (AID 155);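 further: 0% = growth of vehicle-only cultures of the same strain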; settings: S. cerevisiae rad50 strain growth inhibition; at 50.0 µM; active compounds read high
In short: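 Relative growth inhibition (compound vs vehicle) was measured in yeast with a defined repair-gene alteration.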

[2] = NCI Yeast Anticancer Drug Screen. Data for the mec2-1 strain (AID 157); settings: S. cerevisiae mec2-1 strain, at 50.0 µM, active compounds read high
In short: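 Test agents were screened against the mec2-1 yeast strain, with defined DNA repair or cell cycle alteration. Growth was scored as inhibition against vehicle-only controls.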

[3] = NCI Yeast Anticancer Drug Screen. Data for the sgs1 mgt1 strain (AID 161);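 further: 0% = growth of cultures given vehicle only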; settings: S. cerevisiae sgs1 mgt1 strain, at 50.0 µM, active compounds read high
In short: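 Test agents were incubated with a DNA-repair-mutant yeast strain. Growth was then read and compared against vehicle-treated controls.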

[4] = NCI Yeast Anticancer Drug Screen. Data for the cln2 rad14 strain (AID 165);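 further: 0% = growth equal to vehicle treated cultures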; settings: S. cerevisiae cln2 rad14 strain, at 50.0 µM, active compounds read high
In short: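 Growth of compound-exposed yeast (cln2 rad14 genotype) measured and expressed as inhibition relative to vehicle.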

[5] = NCI Yeast Anticancer Drug Screen. Data for the bub3 strain (AID 167); settings: S. cerevisiae bub3 mutant strain, at 50.0 µM, active compounds read high
In short: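 Screening used yeast with an engineered genetic alteration affecting cell cycle control. Compound-exposed cultures were compared with vehicle cultures, and reduced growth was taken as inhibition.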

[6] = NCI Yeast Anticancer Drug Screen. Data for the mlh1 rad18 strain (AID 175); settings: S. cerevisiae mlh1 rad18 strain growth inhibition; at 50.0 µM; active compounds read high
In short: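 In this whole-cell yeast screen, a strain with altered DNA damage repair is challenged with compound, and its growth is measured against matched vehicle-treated controls.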

Measured: growth inhibition

O=C(O)COc1ccc(C(=O)/C(SS/C(C(=O)c2ccc(OCC(=O)O)c(Cl)c2Cl)=C2\C=C(c3ccccc3Cl)SS2)=C2/C=C(c3ccccc3Cl)SS2)c(Cl)c1Cl
inactive: [1] -20.8% | [2] -29.1% | [3] -6.05% | [4] 7.05% | [5] -19.9% | [6] -27.1%

Br/C=C/c1ccccc1
inactive: [1] 23.6% | [2] 11.3% | [3] 0.6% | [4] -14.7% | [5] 5.85% | [6] 46.1%

Nc1ccc2cc3ccccc3cc2c1
inactive: [1] 12.6% | [2] -20.6% | [3] 1.95% | [4] -18% | [5] 7.35% | [6] 25%

CC1(C)CCc2cc3c(cc2O1)OC(C)(C)CC3=O
inactive: [1] 9.05% | [2] 8.75% | [3] -15.9% | [4] 22.4% | [5] -1.45% | [6] -17.4%

COc1cc(N(CCC#N)CCC#N)ccc1/C(N=Nc1ccccc1)=N/NC(=O)c1cc(Br)ccc1O
inactive: [1] 31.4% | [2] 37.1% | [3] 44.2% | [4] 3.3% | [5] 35.9% | [6] 21.4%

CC1C(=O)C23CC1CCC2C12COC(O)C1C(C)(C)C(O)CC2OC3=O (stereo not given)
inactive: [1] -10.4% | [2] -5.95% | [3] -12.7% | [4] 17.1% | [5] -43.6% | [6] -16.4%

Cc1cccc(C)c1NCC1CO1 (stereo not given)
inactive: [1] -17.4% | [2] -14.3% | [3] -6.3% | [4] 13.2% | [5] -17.6% | [6] -11.2%

CCCCCCCCC1CCC(=O)O1 (stereo not given)
inactive: [1] 19.8% | [2] 1.8% | [3] 16.7% | [4] 7.45% | [5] 7.25% | [6] 9%

CCOC(=O)NC(S(=O)(=O)O)S(=O)(=O)O
inactive: [1] 0.6% | [2] 9.8% | [3] -25.1% | [4] -9.8% | [5] 16.1% | [6] 18.5%

CC1(C)CCCCC1/C=C/C(CC(O)(C(F)(F)F)C(F)(F)F)=N\Nc1ccc([N+](=O)[O-])cc1[N+](=O)[O-] (stereo not given)
inactive: [1] 15.1% | [2] 9.1% | [3] 4.65% | [4] 18.1% | [5] 16.1% | [6] 26.6%

CSc1ccccc1C1CCCCCC1O (stereo not given)
inactive: [1] 11% | [2] 12.8% | [3] 5.65% | [4] 12.8% | [5] -30.6% | [6] 10.1%

CCCCCCCCCCCCSC(=O)Nc1ccc(C(=O)OCC)cc1
inactive: [1] 24.9% | [2] 3.3% | [3] 12.7% | [4] -39.2% | [5] -2.55% | [6] 20.9%

C=C(CCC(Cl)C(O)CO)[Si](C)(C)C (stereo not given)
inactive: [1] 37.5% | [2] -19.2% | [3] 52% | [4] 45.3% | [5] 49.2% | [6] 48.6%

O=C(O)C(O)C(O)C(O)C(O)C(O)CO.[NH-]C1CCCCC1[NH-].[Pt+2] (stereo not given)
inactive: [1] -18.3% | [2] 4.4% | [3] -30.4% | [4] 7.4% | [5] 6.15% | [6] -49.5%

CCCNCC(O)c1cc(C(F)(F)F)nc2c(C(F)(F)F)cccc12 (stereo not given)
inactive: [1] 29.4% | [2] -0.15% | [3] 2.25% | [4] -25.4% | [5] 0.6% | [6] 19.1%

COc1ccc(C/C=N/Nc2ccc([N+](=O)[O-])cc2[N+](=O)[O-])cc1OC
inactive: [1] 1.7% | [2] -8.05% | [3] -2.3% | [4] 3.45% | [5] -6.3% | [6] -0.55%

CN(C)CCCN1C=CC(=C2C(=O)c3ccccc3C2=O)C=C1
inactive: [1] 3.1% | [2] 20.8% | [3] 10.3% | [4] 34.9% | [5] 8.5% | [6] -0.95%

CCOc1ccccc1NC(C)=O
inactive: [1] -6.5% | [2] 6.1% | [3] 2.2% | [4] -13.4% | [5] -14.6% | [6] -0.75%

COc1ccccc1/C=N/N1C(=O)C2C3C=CC(O3)C2C1=O (stereo not given)
inactive: [1] 2.35% | [2] 9.8% | [3] 0.1% | [4] 0.15% | [5] 3.45% | [6] 14.5%

COC(=O)c1cc2ccccc2c2c3c(ccc12)OCO3
inactive: [1] 9.4% | [2] -0.15% | [3] -10.3% | [4] -43.6% | [5] -4.05% | [6] -14.3%

Cc1cc(C)c(NC(=O)C(Br)C(Br)c2ccccc2)c(C)c1 (stereo not given)
inactive: [1] 11.6% | [2] -5.6% | [3] 5.1% | [4] 23.8% | [5] 2.15% | [6] 21.4%

O=c1[nH]nc(-c2ccc3c(c2)Cc2ccccc2-3)c2ccccc12
inactive: [1] 12.8% | [2] -0.15% | [3] -23.9% | [4] -1.95% | [5] 10.3% | [6] 17.5%

CC(=O)Oc1c(/C=C/c2ccccc2)c(OC(C)=O)c2cc(Br)ccc2c1OC(C)=O
inactive: [1] 13.1% | [2] 28.2% | [3] 25.2% | [4] -27% | [5] -17.2% | [6] 29.6%

O=C(NCCO)C(=O)NCCO
inactive: [1] 5.25% | [2] -13.3% | [3] 5.7% | [4] -9.35% | [5] -2.55% | [6] 17.6%

CC1C(c2ccccc2)=CCON1c1ccccc1 (stereo not given)
inactive: [1] -2.9% | [2] -16.6% | [3] -24.4% | [4] 13.4% | [5] -3.75% | [6] -28.1%

CCOC(=O)c1ccc(/C(C)=N/NC(N)=S)cc1
inactive: [1] 7.35% | [2] 3.8% | [3] 21% | [4] 15.4% | [5] 5.35% | [6] -9.5%

CN(C)c1cccc([N+](=O)[O-])c1
inactive: [1] -54.5% | [2] -11% | [3] -44.6% | [4] -32.5% | [5] -35.4% | [6] -48.8%

CC1=CC(=O)C(=CN2C(=O)/C(=C\c3cccnc3)NC2=S)C(=O)O1
inactive: [1] -21.2% | [2] -12.2% | [3] -18.9% | [4] -20.1% | [5] -3.7% | [6] -21.9%

Clc1cccc(NNc2cccc(Cl)c2)c1
inactive: [1] -11.5% | [2] -16.8% | [3] -13.8% | [4] -66.2% | [5] 7.25% | [6] -25.9%

N#C/C(C(N)=O)=C1\CCCc2sccc21
inactive: [1] -13.3% | [2] 5.9% | [3] -6.3% | [4] -30.1% | [5] -4.75% | [6] 3.4%

CC(C)=Nn1cnc(C(=N)C#N)c1N
inactive: [1] 22.9% | [2] 3.5% | [3] -0.9% | [4] 14.5% | [5] 4.8% | [6] -7.45%

Cc1nc(N)nc(N)c1N1CCN(c2ccc(C(=O)NC(C(=O)O)C(=O)O)cc2)CC1
inactive: [1] -4.8% | [2] -15.6% | [3] -25.8% | [4] 4.55% | [5] -38.2% | [6] -37.8%

CC(I)CNc1ccc(C(=O)O)c(O)c1 (stereo not given)
inactive: [1] 3.7% | [2] -4.9% | [3] 6.15% | [4] 1% | [5] 11.6% | [6] -11.9%

O=CN/C=C/c1ccccc1O
inactive: [1] -5% | [2] 1.8% | [3] 4.1% | [4] 6.95% | [5] 12.1% | [6] -4.6%

O=C1C=C(Cl)C(=O)O1
inactive: [1] 8.85% | [2] 10.2% | [3] -8.8% | [4] -9.1% | [5] -8% | [6] 15.6%

O=C(Cn1c(=O)oc2ccc(C(=O)c3cccc(Cl)c3)cc21)c1ccccc1
inactive: [1] -47.4% | [2] -3.15% | [3] -20.6% | [4] -19.5% | [5] 11.3% | [6] -28.1%

CC(=O)NC(C)C#N (stereo not given)
inactive: [1] -15.4% | [2] -14.1% | [3] -0.2% | [4] -4% | [5] -8.7% | [6] 5.55%

CN1CC(c2ccccc2)=Cc2c1ccc(N)c2N=N
inactive: [1] -13.3% | [2] -29.2% | [3] -0.3% | [4] 15.6% | [5] 12.8% | [6] 0.15%

O=C(Nc1nncs1)c1ccncc1
inactive: [1] -14.8% | [2] -5.75% | [3] -13.2% | [4] 7.1% | [5] -28.8% | [6] -46.1%

O=C1c2ccccc2C(=Cc2cccnc2)c2ccccc21
inactive: [1] 35.3% | [2] 31.9% | [3] 30.1% | [4] 20.2% | [5] 55.1% | [6] 40.7%

— PubChem BioAssay (NCI)
